Assays:
Assay in all cases: growth inhibition (% activity, log2 RLU normalised to DMSO / staurosporine); higher = more growth inhibition
Settings in all cases: 33 µM
DIPGX29 = system: DIPGX29 (H3.3 K27M diffuse intrinsic pontine glioma line)
Method in brief: (§1)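 Approved drugs were tested in triplicate at a single final concentration of about 33 μM for 7 days at 37 °C, 5% CO2, on pHGG cell lines and H9-derived neural stem cells. Readout was CellTiter-Glo luminescence, log2-transformed and scaled per plate to % activity between solvent and positive control wells. The median over replicates gives the growth-inhibition value.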

DIPGX37 = system: DIPGX37 (H3.3 K27M diffuse intrinsic pontine glioma line)
Method in brief: as §1

DIPGX7 = system: DIPGX7 (H3.3 K27M diffuse intrinsic pontine glioma line)
Method in brief: as §1

DIPGX9 = system: DIPGX9 (diffuse intrinsic pontine glioma line)
Method in brief: as §1

HGGX39 = system: HGGX39 (paediatric high-grade glioma line)
Method in brief: as §1

HGGX6 = system: HGGX6 (H3.3 G34R paediatric high-grade glioma line)
Method in brief: as §1

HNSC = system: HNSC
Method in brief: as §1

SUDIPGIV = system: SUDIPGIV (diffuse intrinsic pontine glioma line)
Method in brief: as §1

SUDIPGVI = system: SUDIPGVI (diffuse intrinsic pontine glioma line)
Method in brief: as §1

SUDIPGXIII = system: SUDIPGXIII (diffuse intrinsic pontine glioma line)
Method in brief: as §1

Structure (SMILES) | growth inhibition (DIPGX29) [%] | growth inhibition (DIPGX37) [%] | growth inhibition (DIPGX7) [%] | growth inhibition (DIPGX9) [%] | growth inhibition (HGGX39) [%] | growth inhibition (HGGX6) [%] | growth inhibition (HNSC) [%] | growth inhibition (SUDIPGIV) [%] | growth inhibition (SUDIPGVI) [%] | growth inhibition (SUDIPGXIII) [%]
NCCCC(O)(P(=O)(O)O)P(=O)(O)O | -0.387 | -3.88 | 0.704 | 0.583 | -0.159 | -0.423 | 1.02 | -0.208 | 1.59 | 0.669
Cc1ccc(C(=O)c2cc(O)c(O)c([N+](=O)[O-])c2)cc1 | -4.7 | -1.02 | -1.81 | -2.4 | -1.44 | -3.36 | 0.397 | -4.56 | -2.71 | 1.37
C[N+](C)(CCOc1ccccc1)Cc1ccccc1.O=C([O-])c1cc2ccccc2cc1O | -1.73 | 0.336 | -2.4 | -0.621 | -1.29 | -2.23 | -1.38 | 2.44 | 1.1 | -1.56
O=C(N/N=C/c1ccc([N+](=O)[O-])o1)c1ccc(O)cc1 | 6.1 | 2.69 | 4.79 | 5.76 | 11 | 4.58 | 17.4 | 18.5 | 13.9 | 2.98
CCC(NC(C)C)C(O)c1ccc(O)c(O)c1 (stereo not given) | 2.91 | 3.09 | 1.03 | 1.97 | 2.82 | 5.22 | 3.15 | 1.08 | 5.58 | 1.21
CC[C@@H](CO)NCCN[C@@H](CC)CO | -4.2 | -0.485 | -2.38 | -2.09 | -0.115 | -2.97 | -1.6 | -3.04 | -1.42 | -0.832
Fc1ccc([C@@H]2CCNC[C@H]2COc2ccc3c(c2)OCO3)cc1 | 1.88 | 0.828 | 1.44 | -0.123 | -1.48 | 0.754 | 54.9 | -0.812 | -0.542 | 1.2
CCN(CC)CC(=O)Nc1c(C)cccc1C | 1.31 | 0.211 | 2.14 | 1.09 | 2.87 | 0.583 | 1.55 | 0.232 | 2.37 | 1.3
CCCCC(=O)N(Cc1ccc(-c2ccccc2-c2nnn[nH]2)cc1)[C@H](C(=O)O)C(C)C | -2.21 | -1.28 | -0.538 | -0.058 | -2.05 | -0.244 | -3.37 | 4.24 | -0.599 | -8.43
NC(=O)c1cccnc1 | -0.689 | -1.05 | -0.0852 | 0.951 | 0.786 | 0.835 | 0.303 | -0.404 | -0.906 | 0.194
Cc1c(NC(=O)c2cccnc2)c(=O)n(-c2ccccc2)n1C | 2.04 | 3.56 | 2.88 | 1.83 | 2.64 | 2.09 | 2.9 | 1.6 | 5.52 | -1.54
CO[C@@H]1[C@@H](OC(N)=O)[C@@H](O)[C@H](Oc2ccc3c(O)c(NC(=O)c4ccc(O)c(CC=C(C)C)c4)c(=O)oc3c2C)OC1(C)C | -0.0643 | 3.02 | 1.66 | 0.55 | 3.59 | -2.58 | 12.1 | 4.51 | 2 | -0.64
Cc1c(C(=O)NN2CCCCC2)nn(-c2ccc(Cl)cc2Cl)c1-c1ccc(Cl)cc1 | -2.71 | -0.227 | 1.25 | -0.743 | -1.14 | -2.08 | 11.7 | -1.46 | -7.47 | 3.18
CCOC(=O)C1=C(C)NC(C)=C(C(=O)OC)C1c1cccc([N+](=O)[O-])c1 (stereo not given) | -2.41 | 0.972 | 1.75 | -2.12 | 0.389 | -2.9 | 37.3 | -0.292 | -8.45 | 2.39
CC(=O)OCC(=O)[C@@]1(O)CC[C@H]2[C@@H]3CCC4=CC(=O)CC[C@]4(C)[C@H]3C(=O)C[C@@]21C | -5.36 | -1.7 | -1.09 | -3.1 | -6.61 | -4.47 | 6.87 | -5.64 | -7.69 | -0.171
C[C@@H](O)[C@H]1C(=O)N2C(C(=O)[O-])=C(SC3Cn4cnc[n+]4C3)[C@H](C)[C@H]12 (stereo not given in full) | -0.594 | -1.93 | -0.736 | 0.334 | 0.724 | 2.31 | -1.63 | -0.792 | 0.279 | 1.62
Cn1c(CNc2ccc(C(=N)N)cc2)nc2cc(C(=O)N(CCC(=O)O)c3ccccn3)ccc21 | 0.681 | 3.45 | 1.05 | 3.29 | 2.01 | -1.53 | 6.58 | 1.54 | 0.719 | -0.457
Cc1c(-c2ccccc2)oc2c(C(=O)OCCN3CCCCC3)cccc2c1=O | -0.48 | -1.55 | 0.152 | -0.867 | 0.0272 | 0.269 | -2.8 | -0.209 | -3.08 | -2.91
CCC[C@@H]1C[C@@H](C(=O)N[C@@H]([C@H]2O[C@H](SC)[C@H](OP(=O)(O)O)[C@@H](O)[C@H]2O)[C@H](C)Cl)N(C)C1 | -4.37 | -1.53 | -1.72 | -1.01 | -2.23 | -2.46 | 3.42 | -1.74 | -2.75 | 0.327
CN1C(C(=O)Nc2ccccn2)=C(O)c2ccccc2S1(=O)=O | -1.78 | 1.01 | -0.635 | -1.57 | 0.433 | -2.07 | 2.62 | -1.29 | 0.752 | -1.07

Structure (SMILES) | growth inhibition (DIPGX29) [%] | growth inhibition (DIPGX37) [%] | growth inhibition (DIPGX7) [%] | growth inhibition (DIPGX9) [%] | growth inhibition (HGGX39) [%] | growth inhibition (HGGX6) [%] | growth inhibition (HNSC) [%] | growth inhibition (SUDIPGIV) [%] | growth inhibition (SUDIPGVI) [%] | growth inhibition (SUDIPGXIII) [%]
CC[C@@]1(O)C(=O)OCc2c1cc1n(c2=O)Cc2cc3c(CN(C)C)c(O)ccc3nc2-1 | 12.9 | 21.8 | 37.9 | 51.6 | 40.2 | 17.2 | 53.9 | 48.4 | 7.54 | 4.79
CN(C)CCOc1ccc(/C(=C(/CCCl)c2ccccc2)c2ccccc2)cc1 | 2.43 | 1.15 | 6.73 | 0.45 | 5.94 | 5.5 | 2.79 | 2.82 | 0.578 | -0.556
CCOc1ccccc1OC(c1ccccc1)C1CNCCO1 (stereo not given) | 0.58 | 2.23 | -0.477 | 1.96 | 0.0675 | 0.362 | -1.38 | -0.307 | -0.0566 | 0.138
O=C(O)c1cc(=O)c2c(OCC(O)COc3cccc4oc(C(=O)O)cc(=O)c34)cccc2o1 | -1.5 | 1.34 | -1.58 | 0.155 | -0.164 | 1.99 | -1.63 | -0.417 | -0.328 | 1.77
CCOC(=O)O[C@]1(C(=O)OCCl)CC[C@H]2[C@@H]3CCC4=CC(=O)C=C[C@]4(C)[C@H]3[C@@H](O)C[C@@]21C | 1.63 | 4.19 | 2.28 | 3.44 | 2.53 | 2.56 | 1.32 | -2.17 | 3.04 | -2.19
O=C(CCCN1CCN(c2ccccn2)CC1)c1ccc(F)cc1 | 1.87 | 0.83 | 5.21 | 1.29 | 4.4 | 3.31 | 1.17 | 0.0159 | -3.95 | 2.26
O=S(=O)(O)CCS | -1.06 | 0.485 | -0.101 | 0.715 | -0.445 | -1.07 | 0.589 | -0.0759 | 1.78 | -0.97
COC(=O)/C=C/C(=O)OC | -1.63 | 0.743 | -0.432 | -0.334 | 0.42 | -3.26 | 6.49 | -2.1 | -1 | 1.57
Clc1ccccc1C(c1ccccc1)(c1ccccc1)n1ccnc1 | 3.31 | 0.662 | 3.85 | 6.07 | 16.9 | 14.3 | 31.3 | 26.9 | 2.55 | 42.1
CC(C)(C)CC(C)(C)c1ccc(OCCOCC[N+](C)(C)Cc2ccccc2)cc1 | 65.1 | 71.8 | 69 | 43.5 | 64.3 | 43.9 | 82.7 | 47.1 | 64.5 | 73.4
O=C(O)c1ccc(-n2nc(-c3ccccc3O)nc2-c2ccccc2O)cc1 | -3.59 | -2.58 | 0.0493 | -2.68 | -2 | -3.44 | 1.36 | -5.33 | -6.58 | 0.207
CC(=O)[C@H]1CC[C@H]2[C@@H]3C=CC4=CC(=O)CC[C@@]4(C)[C@@H]3CC[C@]12C | -0.886 | 4.22 | -0.136 | 0.45 | 1.86 | -2.88 | 6.39 | 2.11 | 0.865 | -1.05
CC1=C(CC(=O)O)c2cc(F)ccc2/C1=C\c1ccc([S+](C)[O-])cc1 (stereo not given) | 1.11 | 1.67 | 0.000497 | 0.866 | 0.763 | 2.31 | -0.224 | 0.82 | 2.02 | 0.292
C[C@]12CCC(=O)C=C1[C@@H]1C[C@@H]1[C@H]1[C@@H]3[C@@H]4C[C@@H]4[C@@]4(CCC(=O)O4)[C@@]3(C)CC[C@@H]12 | 0.956 | 1.46 | 0.0985 | 0.611 | 2.45 | 2.65 | 0.782 | 0.914 | 2.83 | 0.882
C[C@H](Cc1cc2c(c(C(N)=O)c1)N(CCCO)CC2)NCCOc1ccccc1OCC(F)(F)F | 1.54 | 2.46 | 0.991 | -0.478 | 0.741 | -0.678 | 3.54 | 1.64 | 1.49 | -1.83
NC[C@H]1CC[C@H](C(=O)O)CC1 | -0.318 | 1.11 | 0.868 | 1.09 | 2.3 | 0.25 | -0.348 | -1.18 | 0.626 | -0.00541
CC(O)(P(=O)(O)O)P(=O)(O)O | -0.191 | 1.06 | -0.11 | -0.168 | -1.7 | 1.43 | -0.64 | -0.506 | 1.73 | 0.673
O=C(C1CCCCC1)N1CC(=O)N2CCc3ccccc3C2C1 (stereo not given) | 0.382 | 3.23 | 1.04 | 1.99 | 2.3 | 0.441 | 3.24 | -1.19 | 3.33 | -0.635
NC(=O)C(c1ccccc1)(c1ccccc1)[C@@H]1CCN(CCc2ccc3c(c2)CCO3)C1 | 2.96 | 2.86 | 0.954 | 1.04 | 4.33 | 2.82 | 1.33 | 0.535 | 2.52 | 0.646
